For orientation: inhibition means the change of the read-out against control, counted positive when it falls.

About 27,000 (9.3%) of roughly 290,000 compounds were called active. Many of the other results were omitted from the sample, so actives are more common in it than they were. A number with no mark means an inactive call. No stated cut-off is given here; in the data, active means inhibition mostly above about 28% (no sharp cut-off); inactive means mostly below about 43%.

A short description of this test: A qHTS for Small Molecule Inhibitors of Shiga Toxin. Further: 0% is about no effect. The following applies: Vero cells, Shiga toxin protein synthesis inhibition reporter; at 38.7 µM, active compounds read high.
In the case of `COc1cc(NS(=O)(=O)c2ccc(NC(=S)NC(=O)c3ccccc3)cc2)nc(OC)n1`, the inhibition is -2.7%. In the case of `O=C(Nc1ccccc1Cl)Nc1cccc2cccnc12`, the inhibition is 40.9% (active). For the molecule `CCN1CCN(C2CCCCC2NS(=O)(=O)c2ccc(Cl)cc2)CC1` (stereo not given), the inhibition is -12.5%. The same measure for `COc1cccc(NC(=O)CCNS(=O)(=O)c2ccc3c(c2)oc(=O)n3C)c1`: 14.5%; for `Cc1cc(N2CCCC2)n2nc(C)c(-c3ccccc3)c2n1`: 24.9%; for `O=C(Cc1cccs1)Nc1nnc(C2CC2)s1`: 18.3%. For `COCC1CCCN(Cc2cn[nH]c2-c2cc3ccccc3o2)C1` (stereo not given), the inhibition is 56.9%. The result for `COc1ccc(C(=O)NC2CC(C)(C)NC(C)(C)C2)cc1OC` reads 2.67%. The same measure for `CCC(C)NC(=O)C1c2ccccc2C(=O)N1Cc1ccccc1` (stereo not given): -8.49%.

Take `CC1=NOC(=O)/C1=C\c1ccccc1`: the inhibition was -4.49%. With `CN(C)c1ccc(NC(=O)CN2C3CCCC2CC(NC(=O)c2ccccc2)C3)cc1` (stereo not given), the inhibition is 27.2%. The same measure for `CC(C)(C)c1ccc(C(=O)NCCC(=O)NCc2ccco2)cc1`: 6.3%. The result for `CC1=NN(C(N)=S)C(=O)C1N=Nc1cc(Cl)ccc1Cl` (stereo not given) reads -1.92%; that for `CC(C)CC(=O)Nc1ccc(Cc2ccncc2)cc1`, -5.26%. The same measure for `S=c1[nH]nc(-c2cccnc2)n1/N=C/C(Cl)=C\c1ccccc1`: 48.2%. As to `Brc1ccc(Nc2c3c(nc4ncnn24)CCC3)cc1`, the inhibition is -2.6%.

As to `O=C(Nc1ccccc1N1CCOCC1)c1ccc(OCc2cscn2)cc1`, the inhibition was 3.77%. The same measure for `Cc1ccc(C(=O)Nc2nnc(C3=COCCO3)o2)cc1C`: 12.4%; for `Oc1ccc(Br)cc1/C=N/Nc1ccccn1`: 66.3% (active); for `CCN(Cc1ccccc1)C(=O)CN1C(=S)NC(C)(C)CC1C` (stereo not given): -3.94%. The result for `CCOC(=O)c1cc(Sc2ccccc2N)cc(C(=O)OCC)n1` reads -2.59%; that for `CCc1ccc(NC(=O)CC2C(=O)NCCN2C(=S)Nc2ccccc2)cc1` (stereo not given), 1.19%; that for `CCCCC(=O)Nc1c2c(nn1-c1ccc([N+](=O)[O-])cc1)CS(=O)(=O)C2`, 19.5%.

Regarding `CN(C(=O)CC1C(=O)NCCN1Cc1ccc2ccccc2c1)C1CCOCC1` (stereo not given), the inhibition is -0.828%. The same measure for `Cc1cccc[n+]1CC(=O)c1ccccc1`: 5.04%; for `CS(=O)(=O)N1CCN(c2cccc(Cl)n2)CC1`: -4.33%. The same measure for `COc1ccc(C(=O)Nc2ccc(NC(=O)C(C)C)nc2)cc1`: 22.3%. The same measure for `Cc1ccc(-n2c(C)cc(C(=O)CSc3nnc4ccccn34)c2C)cc1`: 48.6% (active). In the case of `CCOc1cc(/C=C/c2nc3ccccc3c(=O)[nH]2)cc(Br)c1OC`, the inhibition was 31.4%. The result for `O=C(OCc1ccc([N+](=O)[O-])cc1)c1ccccn1` reads 1.67%; that for `COc1ccc(-c2noc(-c3cccc(OC)c3OC)n2)cc1OC`, 64.7% (active); that for `N=c1c2c(-c3ccccc3)c(-c3ccccc3)n(Cc3ccccc3)c2ncn1CCCO`, -13.5%.

On to `Cn1c(N2CCOCC2)c(C=O)c2ccccc21`, for which the inhibition is -1.16%.

As to `CN1C2C=C(N(C(=O)c3ccc(Cl)cc3)c3ccccc3)CC1CC2` (stereo not given), the inhibition is -14.6%. The result for `CN(CCc1ccccn1)C(=O)c1ccc(OC2CCN(Cc3ccccn3)CC2)cc1` reads 16%. On to `Cc1cccc(NC(=O)Cn2cc(C(=O)c3ccco3)c3ccccc32)c1`, for which the inhibition was -14.6%.

Consider `Cc1nn(-c2ccccc2)c(Cl)c1/C=N/NC(=O)c1nn(C)cc1[N+](=O)[O-]`, for which the inhibition was 31.8%.

On to `CCc1ccc(NC(=O)CN2C(=O)COc3ccc(S(=O)(=O)N4CCCC4)cc32)cc1`, for which the inhibition was -5.17%.

Take `CC1CCN(C(=O)Cn2nnnc2CN2CCOCC2)CC1`: the inhibition is 15.5%. `CCn1c(Cc2cccs2)nnc1SCC(=O)c1ccc(C)cc1`: the inhibition is 41.4% (active). For `COc1ccc(Nc2nc(-c3cccnc3)nc3ccccc23)cn1`, the inhibition was -3.47%.

Regarding `CS(=O)(=O)N1CCc2cc(C(=O)Nc3ccccc3)ccc21`, the inhibition was 3.54%. The result for `COc1ccc(CCNc2nc(-c3cccc(NC(C)=O)c3)cs2)cc1OC` reads 0.41%; that for `Nc1c(C(=O)c2cccs2)sc2nsc(SCCN3CCCCC3)c12`, 45.8% (active).

Take `COc1cccc(/C=C2\C=C(c3ccc(C)cc3)OC2=O)c1OC(C)=O`: the inhibition is 11.6%. As for `Cc1ccccc1NC(=O)CCNS(=O)(=O)c1ccc2[nH]c(=O)oc2c1`, the inhibition was -2.35%. The same measure for `CCCCc1nc2cc(C(=O)NCCc3cnn(C)c3)ccc2o1`: 36.3% (active); for `Cc1cc(-c2ccc(C)c(S(=O)(=O)NC(C)Cc3ccco3)c2)on1` (stereo not given): -1.68%. The result for `O=C(Nc1ccc2c(c1)CCC2)c1ccc(Br)s1` reads 112% (active). Turning to `CCCn1c(C)cc(C(=O)COC(=O)c2c(C)nn(-c3ccccc3)c2C)c1C`, the inhibition is 37.3% (active).

Take `C=CCOc1ccc(/C=C2/C(=O)ON=C2C)cc1OCC`: the inhibition is 17.5%.

Take `COc1ccccc1/C=N\Nc1cc(C)nc(-n2nc(C)cc2C)n1`: the inhibition is -8.59%. The same measure for `CCCCC(CC)CNCc1cccn1CCN1CCOCC1` (stereo not given): -23.2%. In the case of `COC(=O)c1ccccc1NC(=O)C1CCN(C(=O)N2CCOc3ccccc32)CC1`, the inhibition was 8.07%. As to `Cc1ccc(O)c(CNc2nc3ccccc3n2C)c1`, the inhibition was 75.2% (active). The result for `O=C(Nc1ccc2c(c1)CCC2)c1cccc(S(=O)(=O)Nc2ccccc2Cl)c1` reads 8.91%; that for `O=C(OCC(=O)N1CCCC1)c1ccco1`, 24.9%.

For the molecule `O=C(C[C@H]1C(=O)N(c2ccc(F)c(F)c2)C[C@@H]1Cc1ccccc1)Nc1ccccc1`, the inhibition is -3.22%. The result for `OC(CNC1CCCC1)COc1ccc(F)cc1` (stereo not given) reads -14%; that for `NNc1nc2c(Cl)cccc2s1`, 69.4% (active); that for `NNC(=O)CSc1nnc(-c2ccccc2)n1-c1ccccc1`, -7.44%. The same measure for `COc1ccc(NC(=O)CSc2nncc(=O)n2N)cc1OC`: -9.85%; for `COc1ccc(N2CCN(C(=O)c3ccc4c(Cl)c5c(nc4c3)CCCC5)CC2)cc1`: -17.4%. The result for `CCOC(=O)c1cn(CC(=O)Nc2ccc(C(C)C)cc2)nn1` reads -16.4%; that for `Cc1cccc(/C(N)=N/OC(=O)c2ccccc2Cl)c1`, 74.6% (active); that for `CCCNC(=O)c1cnc(-c2ccccc2)nc1-c1ccccc1`, -8.32%.

Regarding `COc1ccc(C(=O)NC(C)Cn2nc(C)cc2C)cc1OC1CCN(C(C)=O)CC1` (stereo not given), the inhibition is -5.64%. On to `CC(C)S(=O)(=O)c1csc(NC(=O)Nc2ccc(Cl)cc2)c1Cl`, for which the inhibition was 37.4%. The result for `CCOc1cc(NC(=O)Nc2ccccc2)c(OCC)cc1NC(=O)CC` reads -9.09%. The result for `COc1ccc(NC(=O)CCC(=O)Nc2nnc(C3CCCCC3)s2)cc1` reads -3.77%; that for `O=C(Nc1ccc(N2CCCC2=O)cc1)c1cncc(Br)c1`, -22%; that for `Cc1cc(-c2n[nH]c(=S)n2/N=C/C(Br)=C/c2ccccc2)n[nH]1`, 91.5% (active). `Cc1cccc(-n2ncc(Cl)c(Cl)c2=O)c1`: the inhibition is -17.2%.

`Cc1onc(C(=O)Nc2ccc3c(c2)OCO3)c1[N+](=O)[O-]`: the inhibition is 62.7% (active). The same measure for `CCc1ccc(NC(=O)N2CCN(c3ccccc3)CC2)cc1`: 20.1%; for `O=S1(=O)CCO[C@H]2Cc3ccccc3[C@H]2N1Cc1ccccc1`: -2.08%. The result for `Cc1cc(C)nc(Nc2ncn[nH]2)n1` reads -5.43%; that for `C=CCNC(=S)N/N=C/c1ccc(C)s1`, 39.3% (active); that for `NC(=O)c1ccc(N2CCOCC2)nc1`, -13.6%.

Regarding `CCN(CC(=O)Nc1ccc2c(c1)OCO2)S(=O)(=O)c1ccccc1`, the inhibition was 2.17%. The result for `O=C(Nc1ccc2c(c1)CCC2)c1cccc(S(=O)(=O)N2CCN(c3ccc(F)cc3)CC2)c1` reads 86.5% (active); that for `COc1ccc(CCNCc2c(-c3ccccc3)n(C)c3ccccc23)cc1`, 11.5%; that for `Cc1ccc(S(=O)(=O)CC(=O)NC(C)c2ccccc2)cc1` (stereo not given), -1.44%. As for `Cn1nccc1C(=O)N1CCCC(C(=O)c2ccc(Oc3ccccc3)cc2)C1` (stereo not given), the inhibition was -15.3%. In the case of `COC(=O)c1ccc(OC(=O)c2cnccn2)cc1`, the inhibition is -3.05%.

Take `COc1ccc2oc(N)c(C=O)c(=O)c2c1`: the inhibition is 63.7%.

Take `CC(=O)N1CC(=O)N(CC(=O)Nc2ccc(Br)cc2)C1=S`: the inhibition was -1.67%. The same measure for `C/C(=N\NC(=O)c1ccc2ccccc2c1)c1cccnc1`: 43.1%; for `COC(=O)c1sccc1NC(=O)c1ccc(Cl)cc1`: -2.96%; for `Cc1cc(Cl)c(S(=O)(=O)Nc2ccc3c(c2)OCCO3)cc1OCC(N)=O`: 99.8% (active). The same measure for `CC(=O)Nc1ccc(C(=O)/C=C/c2ccc[nH]2)cc1`: 77.1% (active); for `Cc1noc(C)c1CCC(=O)O`: 17.5%; for `O=C(Nc1ccc(S(=O)(=O)Nc2ncccn2)cc1)C12CC3CC(CC(C3)C1)C2`: 17.2%.

As to `COc1c(O)c2c(=O)cc(OC)c3c4c(OC)cc(=O)c5c(O)c(OC)c6c(c(c1C[C@@](C)(O)[C@H]6C(C)=O)c23)c54`, the inhibition was 10.8%. `N#Cc1c(NC(=O)C2CCCO2)sc2c1CCCCC2` (stereo not given): the inhibition was 82.7% (active). For the molecule `Cc1csc(NC(=O)CSc2nnc(-c3cccnc3)o2)n1`, the inhibition was -20.1%. The result for `Cc1ccccc1OCC(=O)N(Cc1cccc(F)c1)C1CCS(=O)(=O)C1` (stereo not given) reads 10.7%. The result for `O=C(Nc1ccccc1-c1nc2ccccc2[nH]c1=O)c1cccs1` reads -5.13%. The same measure for `Cc1n[nH]c(=O)nc1N/N=C/c1cccs1`: 29.8% (active); for `COC(c1ccccc1)(c1ccccc1)C(Oc1nc(C)cc(C)n1)C(=O)O` (stereo not given): -2.84%.

The record behind these values is PubChem BioAssay AID2315 (National Center for Advancing Translational Sciences (NCATS), 2010).
